# Data: PubChem BioAssay (NCI)
# The panel holds about 83,000 compounds, 20% with a hit somewhere; the sample as a whole holds those more often.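 Each cell line was grown in a 96-well plate and treated with one concentration of compound for 48 hours. Values below 10 were considered active.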 A number with no mark means an inactive call. Activity calls are given as the source filed them.
# Test system: NCI-H23 lung
# Experiment: NCI-60 one-dose screen, 48 h (100 = growth as untreated, 0 = no growth, -100 = all killed)
# Conditions: 10 µM unless noted
row,SMILES,growth
1,Cc1nc2sc(C(=O)Nc3cccc(Cl)c3C)c(N)c2cc1C(=O)/C=C/c1ccccc1,28.6%
2,CN1CCN(Cc2ccc(NC(=O)c3cncc(C#Cc4cnc(N)cc4C#N)c3)cc2C(F)(F)F)CC1,15.3%
3,c1cc(OCCN2CCCC2)ccc1CNc1ccc2nc(CCC3CCCCC3)[nH]c2c1,81.9%
4,CCN(CC)CCOc1ccc2c(-c3ccccc3)c(-c3ccc(OC)cc3)c(=O)oc2c1,70.3%
5,O=C1/C(=C/c2c[nH]c(=O)[nH]c2=O)SC(=S)N1Cc1ccccc1,96.4%
6,CCN(CC)CCCNc1cc(OC)c(OC)c2cccnc12,7.1% (active)
7,COc1cc(Cc2cc(OC)c(O)c(OC)c2)cc(OC)c1O,87.6%
8,CSc1ccc(N2C(=N)C(=S)N(c3ccc(C)cc3)C2=O)cc1,98.3%
9,CCOC(=O)/C(=C(/C)NCC(C)C)c1cc(O)c(O)c2c(C)cc(=O)[nH]c12,51.4%
10,C/C(=C(\c1ccc(OCCN2CCCCCC2)cc1)c1ccc(OC(=O)c2ccccc2)cc1)c1ccc(Cl)cc1,46.7%
11,COCCn1cc(-c2csc(-c3c[nH]c4ccc(F)cc34)n2)c2cccnc21,34.8%
12,Cc1ccc2cnc(N)c(C#Cc3cc(C(=O)Nc4ccc(CN5CCN(C)CC5)c(C(F)(F)F)c4)cnc3C)c2c1,-29.6% (active)
13,O=C(NNc1nc2cc(F)ccc2n2c(CN3CCOCC3)ccc12)c1ccccc1,19.7%
14,COc1ccc(-c2nc(SCC(=O)Nc3nc4ccc(C)cc4s3)[nH]c(=O)c2C#N)cc1OC,103%
15,CCOC(=O)c1ccc[nH]1,87.7%
16,COc1cc(Cc2cc(-c3ccccc3)nn(Cc3ccccc3)c2=O)cc(OC)c1OC,37.4%
17,O=C(Nc1ccc(Nc2ccncc2)cc1)c1ccc(Nc2ccnc3ccc([N+](=O)[O-])cc23)cc1,86.9%
18,C[C@H]1[C@H](C)CC[C@]2(C(=O)NCCNCCN)CC[C@]3(C)C(=CC[C@@H]4[C@@]5(C)CCC(=O)C(C)(C)[C@@H]5CC[C@]43C)[C@H]12,94.2%
19,COc1ccc(C/C(C)=C(\c2ccc(Cl)cc2)c2ccc(OCCN3CCCC3)cc2)cc1,85%

row,SMILES,growth
1,CCOc1ccc(NC(=O)Nc2ccc(OCC)cc2)cc1,106%
2,Cc1ccc(NC(=O)c2cc3ccccc3cc2O)c(C)c1,71.9%
3,COC(=O)c1c2c(c[n+]([O-])c1C)C(=O)C=C(NCc1ccccc1)C2=O,-39.1% (active)
4,C=C1C(=O)O[C@H]2[C@H]1CC/C(CNC(=O)Cc1c[nH]c3ccccc13)=C\CC[C@@]1(C)O[C@@H]21,30%
5,C#CCOc1ccc2nc(CCl)c(Cl)c(Nc3cccc(C(F)(F)F)c3)c2c1,87.8%
6,O=C1/C(=C/c2cccc(Br)c2)COc2ccc(O)cc21,74.8%
7,CCN(CC)CCOc1ccc(/C(=C(\C)Cc2ccc(OC)cc2)c2ccc(OC(=O)NCc3ccccc3)cc2)cc1,88.4%
8,O=C(CCCCCCCC(=O)N1CCCCC1)N1CCCCC1,94.6%
9,Cc1ccc(-c2nc(SCC(=O)N3CCN(c4cc5c(cc4F)c(=O)c(C(=O)O)cn5C4CC4)CC3)nc(Cl)c2C#N)cc1,100%
10,CSc1ccc2c3c(n(C[C@H](O)CO)c(=O)c2c1)-c1ccccc1C3=O,38.1%
11,Cc1cn(C)cn1,97.7%
12,C#Cc1cccc(Nc2ncnc3cc(NC(=O)CCl)ccc23)c1,-63.5% (active)
13,O=S(=O)(NCCNc1nccc(-c2c(-c3ccc(F)c(O)c3)nc3sccn23)n1)c1ccc(Cl)cc1,42.1%
14,COc1ccc(C(O)c2cc3c(N)c(C(=O)Nc4cccc5ccccc45)sc3nc2C)cc1 (configuration not stated),23.3%
15,O=C(Nc1cc(Cl)ccc1O)c1ccccc1Nc1ccnc(C(F)(F)F)c1,-5.07% (active)
16,COc1ccc(/C=C2\c3cc(OC)c(OC)c(OC)c3CC[C@@H]2O)cc1F,37.3%
17,CCN(CC)C(=O)C1=C(C)NC(=O)NC1c1ccc2c(c1)OCO2 (configuration not stated),103%
18,COc1ccc(C=Nc2c(C(=O)Nc3cccc(Cl)c3C)sc3nc(C)c(C(=O)/C=C/c4ccc(OC)cc4)cc23)cc1,31.2%
